# According to PubChem BioAssay (NCI):
# Several values for one entry are separate records, joined by “and”; a condition that tells them apart may be missing. Equal entries are not always repeated. The panel holds about 83,000 compounds, 20% with a hit somewhere; the sample as a whole holds those more often.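 Step 1: grow cells in 96-well plates. Step 2: add test compound at a single concentration. Step 3: incubate 48 h. Step 4: record percent growth.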 Activity calls are given as the source filed them. The calls were made as follows: active = growth percent below 10; inactive = the rest.
# Tested on: NCI/ADR-RES ovarian
# Test: NCI-60 one-dose screen, 48 h (100 = growth as untreated, 0 = no growth, -100 = all killed)
# Settings: 10 µM unless noted
row,SMILES,growth
1,N#CC1=C(c2cccs2)Nc2c(c(-c3ccccc3)nn2-c2ccccc2)C12C(=O)Nc1ccccc12 (configuration not stated),61.6% (inactive)
2,O=C1CC(c2ccc(I)cc2)OC2C=Cc3ccccc3C12 (configuration not stated),104% (inactive)
3,COc1ccc([C@H]2C(C(=O)c3ccc(Cl)cc3)C3(N[C@@H]2c2ccccc2)C(=O)Nc2ccccc23)cc1 (some centres not stated),12.2% (inactive)
4,COc1ccc2c(c1)N=c1c-2cc2c(O)[nH]c(=S)n2c1=O,26.7% (inactive)
5,CS(=O)(=O)Nc1cc(-c2ccc3ncnc(N4CCc5cc(F)c(Cl)cc54)c3c2)cnc1Cl,12.1% (inactive)
6,COc1cc(NC(=O)C(C)C)ccc1C(=O)NC(=S)Nc1ccc(S(N)(=O)=O)cc1,102% (inactive)
7,CC1=C(C(=O)OC(C)C)C(c2ccc(O)cc2)NC(=O)N1 (configuration not stated),99.8% (inactive)
8,COc1cccc(/C=C/c2nc3ccccc3c(=O)n2CC(=O)Nc2ccccc2)c1,33% (inactive)
9,COC(=O)c1c(C(=O)OC)c2ccc3c4ccccc4ccc3n2c1C(=O)OC,112% (inactive)
10,CCCCCCCCc1cccc(CC(=O)Nc2ccc(C)cc2C(=O)O)c1,49.6% [25 µM] (inactive)
11,O=C(c1cc2cc(OCCCN3CCC3)ccc2[nH]1)N1C[C@@H](CCl)c2c1cc(OCc1ccccc1)c1ccccc21,-34.9% (active)
12,CC(C)(C)OC(=O)N1CCC2(CC1)Oc1ccccc1[C@H]1CC(c3ccc(Br)cc3)=NN12,83.7% (inactive)
13,COc1ccc(NC2=C(I)C(=O)C(C)=C(C)C2=O)cc1,-20% (active)
14,CC[C@]12C=CCN3CC[C@@]4(c5ccc(OC)cc5N(C)[C@H]4[C@@](O)(C(=O)OC)[C@@H]1OC(=O)CCCC[P+](c1ccc(F)cc1)(c1ccc(F)cc1)c1ccc(F)cc1)[C@@H]32,105% (inactive)
15,FC(F)(F)c1cc2c(Cl)ncnc2n1CCN1CCCCC1,79% (inactive)
16,O=C(CSc1nnc(-c2ccc(-c3nc4ccc(Cl)cc4[nH]3)cc2)o1)Nc1ccccc1,31.7% (inactive)

row,SMILES,growth
1,Cc1cccc(NCC(=O)N2CCN(c3ncnc4c3cnn4-c3ccccc3)CC2)c1,60.6% (inactive)
2,CS(=O)(=O)c1ccc(-n2nc(C(=O)NCc3ccccc3)cc2-c2ccc(Cl)cc2)cc1,83.9% (inactive)
3,CS(=O)(=O)Nc1cccc(-n2c(COc3ccc(OC(F)(F)F)cc3)nc3ccccc32)c1,88.2% (inactive) and 107% (inactive)
4,O=C(CSc1nc2sc3c(c2c(=O)n1-c1ccc(Cl)cc1)CCCC3)NNC(=O)c1ccc(Br)cc1,66% (inactive)
5,O=C(c1ccc(Cl)cc1)C1[C@H](c2ccccc2Cl)[C@@H](c2ccccc2)NC12C(=O)Nc1ccccc12 (some centres not stated),-62.5% (active)
6,O=C1NC(=NC23CC4CC(CC(C4)C2)C3)N/C1=C\c1ccc2ncccc2c1,-28.7% (active)
7,N#CC1=C(c2ccco2)Nc2c(c(-c3ccccc3)nn2-c2ccccc2)C12C(=O)Nc1ccc(Cl)cc12 (configuration not stated),-3.42% (active)
8,O=C(c1ccc(O)cc1)C1[C@H](c2ccccc2Br)[C@@H](c2ccccc2)NC12C(=O)Nc1ccccc12 (some centres not stated),53.1% (inactive)
9,c1ccc(CSc2nnc(-c3ccc4nc(-c5ccccc5)[nH]c4c3)o2)cc1,-40.3% (active)
10,O=C(CSc1nnc(-c2ccc(-c3nc4ccccc4[nH]3)cc2)o1)Nc1ccccc1,76.3% (inactive)
11,CCCCCCCCCCCCCCCCCC(=O)Nc1ccc(OC)cc1,101% (inactive)
12,Nc1nn2c(-c3cc4ccccc4oc3=O)ccnc2c1N=Nc1ccccc1,47.2% (inactive)
13,O=C1NC(=S)/C(=C/c2cn(-c3ccccc3)nc2-c2ccccc2)S1,18.6% (inactive)
14,CC(Nc1ncnc2ccc(-c3ccc4oc(N)nc4c3)cc12)c1ccccc1 (configuration not stated),-18.7% (active)
15,O=C(N/N=C/c1ccsc1)c1[nH]c2ccc(Br)cc2c1-c1ccccc1,-42% (active)

# Tested on: T-47D breast
# Test: as above
# Settings: 1 µM
row,SMILES,growth
1,CC/C(=C(\c1ccc(O)cc1)c1ccc(OCCN(C)C(=O)COCCNC(=O)Cc2ccc3c(c2)CN([C@@H]2CCC(=O)NC2=O)C3=O)cc1)c1ccccc1,15.5% (inactive)
2,CC/C(=C(\c1ccc(O)cc1)c1ccc(OCCN(C)C(=O)CCOCCNC(=O)c2ccc3c(c2)CN([C@@H]2CCC(=O)NC2=O)C3=O)cc1)c1ccccc1,38.3% (inactive)
3,CC/C(=C(/c1ccc(O)cc1)c1ccc(OCCN(C)C(=O)CCOCCNC(=O)Cc2ccc3c(c2)CN([C@@H]2CCC(=O)NC2=O)C3=O)cc1)c1ccccc1,20.9% (inactive)
4,CC/C(=C(/c1ccc(O)cc1)c1ccc(OCCN(C)C(=O)COCCOCCNC(=O)c2ccc3c(c2)CN([C@@H]2CCC(=O)NC2=O)C3=O)cc1)c1ccccc1,28.6% (inactive)
5,CC/C(=C(\c1ccc(O)cc1)c1ccc(OCCNC)cc1)c1ccccc1,59.6% (inactive)
6,CC/C(=C(/c1ccc(O)cc1)c1ccc(OCCN(C)C(=O)COCCOCCNC(=O)Cc2ccc3c(c2)CN([C@@H]2CCC(=O)NC2=O)C3=O)cc1)c1ccccc1,19.2% (inactive)
